Screens deposited in PubChem BioAssay by several laboratories.
Shown are actives, neighbours in structure and some others; about 3.2% of the full set was active somewhere.
TcdB GH inh: TcdB glycohydrolase inhibitors, primary screen, biochemical, single point, plate reader. Toxin B (Clostridioides difficile), P18177. TcdB glycohydrolase enzymatic assay. inhibition, % at 9.99 µM. 350,000 tested, 0.24% active
Yp Topo-I inh: Yersinia pestis topoisomerase I inhibitors, primary screen, biochemical, cleavage product accumulation, plate reader, single point; activity, % at 10 µM; DNA topoisomerase I (Yersinia pestis CO92); 360,000 tested, 0.064% active; AID 504884, 2011; Y. pestis Topo-I cleavage product accumulation; in the data active = activity above about 50%, passing the limit was not always enough
PrPC surface inh: inhibitors of human cell surface prion protein PrPC, primary screen, cell-based, TR-FRET; TR-FRET read-out; 370,000 tested, 0.43% active; Major prion protein (Homo sapiens), P04156; inhibition, % at 13.8 µM; in the data active = inhibition above about 24%
FBA Mtb inh: Mtb FBA enzyme inhibitors, primary screen, biochemical, fluorescence, strain H37Rv. Fructose-bisphosphate aldolase (Mycobacterium tuberculosis (strain ATCC 25618 / H37Rv)), …. purified M. tuberculosis FBA, fluorescence read-out. inhibition, % at 1 µM. AID 588726, 2011. 360,000 tested, 2.3% active; in the data active = inhibition above about 27%
GDH-TPI counter-1: GDH-TPI coupling enzyme inhibitors, primary screen, artefact control for M. tuberculosis FBA inhibitor project, biochemical, absorbance, full deck | GDH-TPI coupled enzyme counterscreen, NADH absorbance | inhibition, % at 4.8 µM | 360,000 tested, 1.2% active; in the data active = inhibition above about 30%
Mtb FBA confirm: M. tuberculosis aldolase blockers, biochemical, fluorescence, strain H37Rv, confirmation; shares compounds with FBA Mtb inh; purified M. tuberculosis FBA, fluorescence read-out; inhibition, % at 1 µM; 5,600 tested, 78% active; AID 651616, 2012; in the data active = inhibition above about 27%
GDH-TPI counter-2: GDH-TPI coupling enzyme inhibitors, artefact control for M. tuberculosis FBA inhibitor project, biochemical, fluorescence, high throughput | shares compounds with FBA Mtb inh | GDH-TPI coupled enzyme counterscreen | inhibition, % at 1 µM | 5,600 tested, 81% active
Large screens that a line does not name were inactive (follow-up assays come after a bar, where shown). Rule as the data show it, unless noted: active = inhibition above about 10%; inactive = the rest.

O=c1c2ccccc2nc(/C=C/c2ccc(Br)cc2)n1CCCO	none
COc1ccc(CCNC(=O)COc2ccc(S(=O)(=O)N3CCCC3)cc2)cc1	none
Cc1cc(OCC(=O)NCCCN2CCCC2=O)c2c(C)cc(=O)oc2c1	FBA Mtb inh 103 | Mtb FBA confirm inactive | GDH-TPI counter-2 inactive
COc1cccc(CNC(=O)c2cc(C3CC3)nc3c2cnn3C(C)C)c1	none
CCCNC(=O)[C@@H]1[C@@H](CO)[C@@H]2Cn3c(ccc(C4=CCCCC4)c3=O)[C@@H]2N1C(=O)c1cnccn1	none (no result: Yp Topo-I inh, PrPC surface inh, FBA Mtb inh, GDH-TPI counter-1)
C[C@H]1COC(=O)[C@@H](Cc2ccc(F)cc2)C/C=C\C[C@@H](CC(=O)NCCO)C(=O)N1	none
COCCN(CCOC)S(=O)(=O)c1ccc(Cl)nc1	none
CC(=O)c1ccc(Nc2ncnc3ccc(Br)cc23)cc1	none
COC(=O)/C(C#N)=C/c1c(N2CCCCCC2)nc2c(C)cccn2c1=O	none
C[C@@H]1CN([C@H](C)CO)C(=O)c2cccc(NC(=O)NC3CCCCC3)c2O[C@@H]1CN(C)CC1CC1	none (no result: Yp Topo-I inh, PrPC surface inh, FBA Mtb inh, GDH-TPI counter-1)
CCOc1ccc2oc(-c3ccccc3)c(C(N)=O)c2c1	FBA Mtb inh 68.9 | Mtb FBA confirm active | GDH-TPI counter-2 198.7
COc1cccc2[nH]c(C(=O)NCC3CCCO3)cc12 (configuration not stated)	FBA Mtb inh 32 | Mtb FBA confirm 126 | GDH-TPI counter-2 97
S=c1[nH]c(-c2ccccc2)cn1/N=C/c1ccncc1	FBA Mtb inh 35 | Mtb FBA confirm 49 | GDH-TPI counter-2 42
CCCn1c(=O)c2c(C(=O)OCC)cc(-c3ccco3)nc2n(CCC)c1=O	FBA Mtb inh 41.0 | Mtb FBA confirm 166.4 | GDH-TPI counter-2 124.3
C[C@@H]1CCCCO[C@@H](CN(C)C(=O)c2ccncc2)[C@@H](C)CN([C@@H](C)CO)C(=O)c2cc(NS(=O)(=O)c3cn(C)cn3)ccc2O1	none (no result: Yp Topo-I inh, PrPC surface inh, FBA Mtb inh, GDH-TPI counter-1)
O=C(O)c1cc(-c2c[nH]c3ccccc23)nc2ccc3ccccc3c12	FBA Mtb inh 45 | Mtb FBA confirm active | GDH-TPI counter-2 136
COc1ccc(C(=O)NNC(=O)c2ccccn2)cc1	none
Cc1nc(-c2coc3c(CN(C)C)c(O)ccc3c2=O)cs1	FBA Mtb inh 41.9 (no result: TcdB GH inh) | Mtb FBA confirm inactive | GDH-TPI counter-2 inactive
Cc1ccc2nc(-c3ccc(NC(=O)CN4C(=O)c5ccccc5C4=O)cc3)sc2c1	FBA Mtb inh 34.2 (no result: TcdB GH inh) | Mtb FBA confirm inactive | GDH-TPI counter-2 inactive
N=c1oc2cc(O)ccc2cc1C(=O)Nc1ccc(F)cc1	FBA Mtb inh 90.5 | Mtb FBA confirm 160.1 | GDH-TPI counter-2 133.7
COc1ccc(-c2cc3nc4c(c(=O)n3[nH]2)CCC4)cc1	FBA Mtb inh 38 (no result: TcdB GH inh) | Mtb FBA confirm 151 | GDH-TPI counter-2 129
CC1(C)Cc2nc3oc4c(NCc5ccccc5)ncnc4c3cc2CO1	FBA Mtb inh 60 (no result: TcdB GH inh) | Mtb FBA confirm 47 | GDH-TPI counter-2 44
Cn1c(=O)c2cc(NC(=S)NC3CC3)ccc2n1Cc1cccc(C(F)(F)F)c1	FBA Mtb inh 30 | Mtb FBA confirm 121 | GDH-TPI counter-2 80
CS(=O)(=O)N1CCCCN2[C@H](CO)[C@@H](c3ccc(-c4cccc(C#N)c4)cc3)[C@@H]2C1	none (no result: Yp Topo-I inh, PrPC surface inh, FBA Mtb inh, GDH-TPI counter-1)
O=C(NCc1cccnc1)c1cnn2ccccc12	FBA Mtb inh 30 | Mtb FBA confirm 193 | GDH-TPI counter-2 140
COc1ccc(S(=O)(=O)N2CCC3(CC2)CN(C(=O)CN(C)C)[C@@H](CO)c2c3c3ccc(OC)cc3n2C)cc1	none (no result: Yp Topo-I inh, PrPC surface inh, FBA Mtb inh, GDH-TPI counter-1)
